In PubChem BioAssay (Tox21):
“And” between values parts separate entries of the source, which are not always exact repeats. Equal values may be shown once. Records with an inconclusive call do not appear. The source made the active and inactive calls. Unless noted, calls come from the whole dose curve; as a rule, active = well fitted curve in the direction sought with a large enough effect in the repeat runs; inconclusive = weak or mixed curves; inactive = no such curve, though single readings can be large; an effect the other way counts as inactive or inconclusive.

Tests used:
[1] = qHTS assay to identify small molecule agonists of the hypoxia (HIF-1) signaling pathway - cell viability counter screen (AID 1224844; calls by dose curve; note: nearly all actives have a fitted effect of over 50% in size)
In short: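 HRE-bla ME-180; 0.5% dFBS; cpd 17 h, 37C, 5% CO2; CellTiter-Glo lum., 30 min RT, post-FRET read, same wells.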

[2] = qHTS assay to identify small molecule agonists of H2AX (AID 1224845; active = well fitted activation curve with a large enough effect in the signal ratio in the repeat runs, not every such curve was filed as active; the % refers to the signal ratio)
In short: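 Wild-type CHO-K1 cells plated overnight, then exposed 3 hr at 37C to compounds at 15 concentrations (0.76% DMSO). Lysed, then HTRF anti-pH2AX(S139)-cryptate/anti-H2AX-d2 detection after 24 hr at room temperature; emissions 665 and 620 nm.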

[3] = qHTS assay to identify small molecule agonists of the hypoxia (HIF-1) signaling pathway (AID 1224846; active = well fitted activation curve with a large enough effect in the signal ratio in the repeat runs, not every such curve was filed as active; the % refers to the signal ratio)
In short: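 Reporter induction in HRE-bla ME-180 cells is taken as agonism: cells sit 5 hrs after plating, receive compounds or DMSO only, incubate 17 hrs at 37C under 5% CO2, and are loaded with CCF4-AM for beta-lactamase FRET measurement.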

[4] = qHTS assay to identify small molecule agonists of H2AX - cell viability counter screen (AID 1224847; calls by dose curve; note: top concentration of the series differs between compounds; nearly all actives have a fitted effect of over 30% in size)
In short: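 After overnight plating of 1000 CHO-K1 cells per well, a 15-concentration compound series was applied for 3 hr at 37C. Luminescence from CellTiter-Glo, read following 30 min at room temperature, reflected cell viability.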

[5] = qHTS RealTime-Glo MT Cell Viability Assay in HepG2 cells - 24 hour (AID 1224867); note: nearly all actives have a fitted effect of over 50% in size
In short: (§1)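 Viability was tracked continuously by NanoLuc luminescence from prosubstrate reduced by living HepG2 cells, at successive time points over 40 h of compound exposure. Cells with reagent were preincubated 5 h at 37 °C before compound addition.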

[6] = qHTS RealTime-Glo MT Cell Viability Assay in HEK293 cells - 32 hour (AID 1224868); note: top concentration of the series differs between compounds; nearly all actives have a fitted effect of over 50% in size
In short: (§2)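 Viability tracked continuously by luminescence as live cells reduce a prosubstrate for NanoLuc; HEK293 cells preincubated 5 h, compound-treated at 37 C, and read at 0, 8, 16, 24, 32 and 40 h.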

[7] = A CellTox Green Cytotoxicity Assay to monitor cytotoxicity in HEK293 cells - 0 hour (AID 1224869); note: nearly all actives have a fitted effect of over 50% in size
In short: (§3)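 Tox21 screen in HEK293: membrane-impermeant cyanine dye fluoresces on binding dead-cell DNA; compound pinned 5 h post-seeding, plates held at 37 C, signal read repeatedly through 40 h.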

[8] = qHTS RealTime-Glo MT Cell Viability Assay in HepG2 cells - 40 hour (AID 1224870); note: nearly all actives have a fitted effect of over 50% in size
In short: (§4)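 HepG2 cells mixed with RealTime-Glo MT reagents (NanoLuc plus cell-permeant prosubstrate) were seeded at 600 cells/well, incubated 5 h at 37 C/5% CO2, then pinned with compounds in DMSO; nonlytic luminescence tracked viability during 40 h treatment.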

[9] = A CellTox Green Cytotoxicity Assay to monitor cytotoxicity in HEK293 cells - 40 hour (AID 1224871); note: nearly all actives have a fitted effect of over 45% in size
In short: as §3

[10] = qHTS RealTime-Glo MT Cell Viability Assay in HEK293 cells - 16 hour (AID 1224872)
In short: as §2

[11] = qHTS RealTime-Glo MT Cell Viability Assay in HepG2 cells - 8 hour (AID 1224873); note: nearly all actives have a fitted effect of over 55% in size
In short: as §4

[12] = qHTS RealTime-Glo MT Cell Viability Assay in HEK293 cells - 40 hour (AID 1224874); settings: RealTime-Glo luminescence; max response: stronger effect = lower value; note: nearly all actives have a fitted effect of over 50% in size
In short: (§5)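 HEK293 + NanoLuc + prosubstrate, 600 cells/well; 5 h, 37 C/5% CO2; compound 23 nL in DMSO by pintool; 37 C; luminescence read at 0, 8, 16, 24, 32 and 40 h time points.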

[13] = A CellTox Green Cytotoxicity Assay to monitor cytotoxicity in HEK293 cells - 24 hour (AID 1224875); note: nearly all actives have a fitted effect of over 45% in size
In short: as §3

[14] = A CellTox Green Cytotoxicity Assay to monitor cytotoxicity in HepG2 cells - 16 hour (AID 1224876); note: nearly all actives have a fitted effect of over 45% in size
In short: (§6)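 Measurements at 0, 8, 16, 24, 32 and 40 h of treatment captured CellTox Green fluorescence in HepG2 cells that had been co-plated with reagent and preincubated 5 h at 37 C/5% CO2.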

[15] = qHTS RealTime-Glo MT Cell Viability Assay in HepG2 cells - 32 hour (AID 1224877); note: nearly all actives have a fitted effect of over 55% in size
In short: as §1

[16] = A CellTox Green Cytotoxicity Assay to monitor cytotoxicity in HepG2 cells - 24 hour (AID 1224878); note: nearly all actives have a fitted effect of over 45% in size
In short: as §6

[17] = A CellTox Green Cytotoxicity Assay to monitor cytotoxicity in HepG2 cells - 40 hour (AID 1224879); note: nearly all actives have a fitted effect of over 40% in size
In short: as §6

[18] = qHTS RealTime-Glo MT Cell Viability Assay in HEK293 cells - 0 hour (AID 1224880)
In short: as §5

[19] = qHTS assay to identify small molecule antagonists of the estrogen related receptor (ERR) signaling pathway from Tox21 library (AID 1224848); note: nearly all actives have a fitted effect of over 50% in size
In short: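 First, 2,000 ERR cells per well were plated and held 6 h at 37 C/5% CO2. Next, compounds in DMSO were pinned in and left 18 h at 37 C. Finally, ONE-Glo was added and luminescence read after 30 min at room temperature.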

[20] = qHTS assay to identify small molecule agonists of the estrogen related receptor (ERR) signaling pathway from Tox21 library (AID 1224849; calls by dose curve; note: nearly all actives have a fitted effect of over 15% in size); settings: ERR reporter cell line, ONE-Glo luciferase, 18 h; at 92.4 µM (top of the series)
In short: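 Tox21 compounds tested for ERR agonism in an NTP reporter cell line: 18 h treatment at 37 C, then ONE-Glo luminescence.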
% is set by controls: 0 for no effect and ±100 for the full control effect.

CCC1(CCC(C)C)C(=O)NC(=O)NC1=O
inactive: Potency [1] | Potency [2] | outcome [3] | Potency [4] | Potency [5] | Potency [6] | Potency [7] | Potency [8] | Potency [9] | Potency [10] | Potency [11] | max response [12] -4.01% | Potency [13] | Potency [14] | Potency [15] | Potency [16] | Potency [17] | outcome [18]

CC(C)(c1ccccc1)c1cc(-n2nc3ccccc3n2)c(O)c(C(C)(C)c2ccccc2)c1
inactive: Potency [1] | Potency [2] | outcome [3] | Potency [4] | Potency [5] | Potency [6] | Potency [7] | Potency [8] | Potency [9] | Potency [10] | Potency [11] | max response [12] 12.9% | Potency [13] | Potency [14] | Potency [15] | Potency [16] | Potency [17] | outcome [18]

CCCC[N+](CCCC)(CCCC)CCCC
inactive: Potency [1] | Potency [2] | outcome [3] | Potency [4] | Potency [19] | activity change, positive = activation [20] -11.1% | Potency [5] | Potency [7] | Potency [8] | Potency [9] | Potency [11] | Potency [13] | Potency [14] | Potency [15] | Potency [16] | Potency [17] | outcome [18]

Nc1cc(Cl)cc(C(=O)O)c1Cl
inactive: Potency [1] | Potency [2] | outcome [3] | Potency [4] | Potency [19] | activity change, positive = activation [20] 4.39% and 3.97% | Potency [5] | Potency [6] | Potency [7] | Potency [8] | Potency [9] | Potency [10] | Potency [11] | max response [12] 1.89% and 6.4% | Potency [13] | Potency [14] | Potency [15] | Potency [16] | Potency [17] | outcome [18]

Oc1cccc(Cl)c1
inactive: Potency [1] | Potency [2] | outcome [3] | Potency [4] | Potency [19] | activity change, positive = activation [20] 1.9% | Potency [5] | Potency [6] | Potency [7] | Potency [8] | Potency [9] | Potency [10] | Potency [11] | max response [12] 0.464% | Potency [13] | Potency [14] | Potency [15] | Potency [16] | Potency [17] | outcome [18]

COc1cc(C[C@@H](C)N)c(OC)cc1Br
inactive: Potency [1] | Potency [2] | outcome [3] | Potency [4] | Potency [19] | activity change, positive = activation [20] -15.6% | Potency [5] | Potency [6] | Potency [7] | Potency [8] | Potency [10] | Potency [11] | max response [12] -17.7% | Potency [13] | Potency [14] | Potency [15] | Potency [16] | outcome [18]

CC(C)CCCCCCCOC(=O)c1ccccc1C(=O)OCCCCCCCC(C)C
inactive: Potency [1] | Potency [2] | outcome [3] | Potency [4] | Potency [19] | activity change, positive = activation [20] 0.464% | Potency [5] | Potency [6] | Potency [8] | Potency [9] | Potency [10] | Potency [11] | max response [12] 11.2% | Potency [13] | Potency [14] | Potency [15] | Potency [16] | Potency [17] | outcome [18]
